Bioassay records (PubChem)
Only some compounds are listed: those with a hit (about 2.4% of all), similar ones and a draw of the others.
LT uptake inh: blocks cellular internalization of anthrax lethal toxin. Cells, anthrax lethal toxin internalization, FRET ratio (460/530). Potency, µM (series often up to 40 µM), usual class: inhibitors. 70,000 compounds, 0.67% hits; also: nearly all actives have a fitted effect of over 50% in size
AmpC det inh: inhibitors of E. coli AmpC beta-lactamase with detergent; P00811; purified AmpC, nitrocefin hydrolysis with detergent; Potency, µM (titrated, usually from 28.7 µM); 71,000 compounds, 0.09% hits; AID 584; active = well fitted curve in the direction sought with a large enough effect; inconclusive = small, poorly fitted or top-dose-only effect
Target sequence (P00811 whole entry, looked up): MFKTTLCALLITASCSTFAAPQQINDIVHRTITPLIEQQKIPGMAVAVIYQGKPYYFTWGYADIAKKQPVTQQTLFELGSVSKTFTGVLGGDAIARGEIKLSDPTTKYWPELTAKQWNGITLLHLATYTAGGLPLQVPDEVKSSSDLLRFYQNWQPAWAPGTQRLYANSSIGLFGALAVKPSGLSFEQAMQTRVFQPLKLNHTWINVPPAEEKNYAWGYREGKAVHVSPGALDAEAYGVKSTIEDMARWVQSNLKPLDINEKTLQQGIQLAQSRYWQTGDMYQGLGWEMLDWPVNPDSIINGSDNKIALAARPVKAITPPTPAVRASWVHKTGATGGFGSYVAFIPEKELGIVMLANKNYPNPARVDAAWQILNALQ
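E. coli AmpC (5.3 nM) in 20 mM phosphate pH 7.0 with 0.01% Triton X-100, preincubated 15 min RT with compound; nitrocefin (2 uL of 800 uM stock) hydrolysis followed by 480 nm absorbance every 20 s over 4 min.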
Prx2 Sm inh: inhibitors of Schistosoma mansoni peroxiredoxin 2; S. mansoni Prx2 activity coupled to TGR/GSH (TGR is thioredoxin glutathione reductase), NADPH fluorescence loss, qHTS; 65,000 compounds, 0.07% hits; Potency, µM
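Purified S. mansoni TGR and Prx2 in pH 7.4 phosphate buffer with EDTA and Tween-20 were preincubated with compounds for 15 min. Further NADPH/GSH was added, then a 2.5 mM H2O2 aliquot initiated turnover, followed kinetically by NADPH fluorescence.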
AmpC nodet inh: inhibitors of E. coli AmpC beta-lactamase without detergent | AmpC nitrocefin hydrolysis, absorbance 480 nm, no detergent | Potency, µM (highest dose often 28.7 µM) | 71,000 compounds, 1.8% hits | AID 585
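Enzyme, pH 7.0 phosphate. Compound titrations were pre-incubated with AmpC for 15 min at room temperature before nitrocefin (stock 800 uM) addition; product formation was recorded at 480 nm every 20 s for 4 min.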
Large screens that a line does not name were inactive; [ ] = dose if it differs, or a comment. Unless noted, calls follow the shape of the full dose curve.

CSc1nc2nc(C)cc(-c3ccccc3)n2n1	none
CC1=C(C(=O)OCc2ccccc2)C(c2cccnc2)n2ncnc2N1 (stereo unspecified)	none
Cc1cc(N=Cc2c(O)n(-c3ccc4c(c3)OCO4)c(=O)c3ccccc23)ccn1	LT uptake inh 7.94µM
C/C(=N\O)c1ccc2c3c([nH]c2c1)CCCC3	LT uptake inh 10µM (no result: Prx2 Sm inh)
CCCS(=O)(=O)c1nnnn1-c1cccc(OC)c1	LT uptake inh 3.2µM
CN1CCN(C(=O)c2cn(C)c3ccc(S(=O)(=O)N(C)C4CCCCC4)cc3c2=O)CC1	none
COc1cccc(-c2ccc3ncnc(NCc4ccccc4OC)c3c2)c1	LT uptake inh 3.98µM, AmpC det inh 12.6µM, AmpC nodet inh 1.26µM
COc1cccc(-c2cc(NCc3ccccc3)ncn2)c1	AmpC det inh 7.94µM, AmpC nodet inh 5.01µM
COCc1nnc(NS(=O)(=O)c2ccc(C)cc2)s1	none
CCc1c(C)nc2cc(-c3cc(OC)cc(OC)c3)nn2c1N1CCCC1	LT uptake inh 13µM
CC(=O)Cc1nsc(NC(=O)c2cc(-c3cccc(C(F)(F)F)c3)oc2C)n1	AmpC nodet inh 16µM[single pt active]
CS/C(=N\S(=O)(=O)c1cccs1)NC(=O)CSc1nc2ccccc2s1	LT uptake inh inconclusive, AmpC nodet inh 12.6µM
CCN(CC)CCNC(=O)c1cn(CC)c2ccc(S(=O)(=O)N(C)C)cc2c1=O	AmpC nodet inh 3.16µM[single pt active]
Cc1ccc(-c2cc(C(=O)Nc3cc(C)on3)c3ccccc3n2)c(C)c1	LT uptake inh inconclusive, AmpC nodet inh 3.98µM[single pt active]
OC[C@@H]1O[C@H](O)[C@@H](Cl)[C@H](O)[C@@H]1O	none
O[C@@H](c1cc([C@@]23C[C@H]4CC[C@@H]2C[C@H](C4)C3)nc2c(Cl)cc(Cl)cc12)[C@@H]1CCCCN1	none
COc1cccc(-c2ccc3ncnc(NCc4ccc(OC)cc4OC)c3c2)c1	LT uptake inh inconclusive, AmpC det inh 12.6µM, AmpC nodet inh 7.94µM
O=C(CSc1nc(-c2ccccc2)cs1)Nc1nccs1	AmpC nodet inh 10µM
COc1ccccc1S(=O)(=O)Cc1ccc(C(=O)N2CCOCC2)o1	AmpC nodet inh 3.2µM[single pt active]
CCn1cc(C(=O)O)c(=O)c2cc(S(=O)(=O)N(C)C)ccc21	none
Cc1cc(C(=O)OCC(=O)Nc2cc(C)on2)c2ccccc2n1	none
COCCNc1nc(C)nc2c1nc(-c1ccccc1)n2CCCN1CCCCC1C (stereo unspecified)	none (no result: Prx2 Sm inh)
COc1ccccc1S(=O)(=O)Cc1ccc(C(=O)N2CCN(c3ccccc3)CC2)o1	none
COc1cc(NCC[C@@H]2CCCCN2)c2ncccc2c1	none
CN1C[C@H](C(=O)N[C@]2(C)O[C@@]3(O)[C@H]4CCCN4C(=O)[C@@H](Cc4ccccc4)N3C2=O)C[C@H]2c3cccc4[nH]cc(c34)C[C@@H]21	none
Oc1ccc(Nc2nc(N3CCCC3)c3ccccc3n2)cc1	LT uptake inh 12.6µM, AmpC nodet inh inconclusive
COc1ccc(N(CC(=O)N2CCc3ccccc3C2)S(=O)(=O)c2c(C)[nH]c(=O)[nH]c2=O)cc1	AmpC nodet inh 4µM[single pt active]
COc1cccc(-c2ccc3ncnc(NCc4ccccc4)c3c2)c1	LT uptake inh inconclusive
CCn1c2ccccc2c2nnc(SCN3C(=O)c4ccccc4C3=O)nc21	none (no result: Prx2 Sm inh)
N[C@@H](Cc1cc(O)c(O)cc1O)C(=O)O	AmpC nodet inh 5µM
O=C(Nc1cnn(Cc2ccc(F)cc2)c1)c1cc(-c2ccc(Br)cc2)on1	none
CN(C)c1ccc(/C=C2/C(=O)Nc3ccccc32)cc1	LT uptake inh 12.6µM
CC(C)Cc1nnc(NS(=O)(=O)c2ccc(Cl)cc2)s1	AmpC nodet inh 4µM[single pt active]
CCn1c2ccccc2c2nnc(SCCCn3c(=O)[nH]c4ccccc43)nc21	LT uptake inh 7.9µM (no result: Prx2 Sm inh)
Cc1ccccc1C1CC(c2ccc(F)cc2)Nc2nc(N)nn21 (stereo unspecified)	LT uptake inh inconclusive, AmpC nodet inh 3.98µM[single pt active]
O=C(O)[C@H]1C[C@H](C(=O)O)N1	LT uptake inh inconclusive
CCN(CC)CCNC(=O)c1cn(C)c2ccc(S(=O)(=O)N(C)C3CCCCC3)cc2c1=O	LT uptake inh 3.98µM, AmpC nodet inh 3.98µM[single pt active]
COc1ccc(-c2coc3ccc(O[C@@H]4O[C@@H](COC(C)=O)[C@@H](OC(C)=O)[C@@H](OC(C)=O)[C@H]4OC(C)=O)cc3c2=O)cc1	LT uptake inh inconclusive
C[C@H](N)c1cccc(Cl)c1Cl	none
